According to PubChem BioAssay (NCATS):
Inconclusive results are not listed. Where a call stands in place of a potency, no number is given. Active and inactive are the calls of the source. Calls come from the whole dose curve; as a rule, active = well fitted curve in the direction sought with a large enough effect; inconclusive = small, poorly fitted or top-dose-only effect, or another doubt; inactive = no such curve, though single readings can be large; an effect the other way counts as inactive or inconclusive.

target: Beta-2 adrenergic receptor (Homo sapiens) (UniProt P07550); assay: qHTS validation assay of beta-arrestin-biased ligands of beta2-adrenergic receptor (AID 485366); settings: cell-based beta-arrestin recruitment to ADRB2, qHTS; series mostly up to 46.1 µM
Procedure, shortened: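 Compound series up to 46 microM applied to beta2-AR/beta-arrestin Tango cells, 18 hr, 37 degrees C, 5% CO2. Read-out: tTA-driven luciferase luminescence, converted to %Activity; concentration-response curves assigned curve classes.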

Sequence of Beta-2 adrenergic receptor (Homo sapiens) (P07550 whole entry, looked up): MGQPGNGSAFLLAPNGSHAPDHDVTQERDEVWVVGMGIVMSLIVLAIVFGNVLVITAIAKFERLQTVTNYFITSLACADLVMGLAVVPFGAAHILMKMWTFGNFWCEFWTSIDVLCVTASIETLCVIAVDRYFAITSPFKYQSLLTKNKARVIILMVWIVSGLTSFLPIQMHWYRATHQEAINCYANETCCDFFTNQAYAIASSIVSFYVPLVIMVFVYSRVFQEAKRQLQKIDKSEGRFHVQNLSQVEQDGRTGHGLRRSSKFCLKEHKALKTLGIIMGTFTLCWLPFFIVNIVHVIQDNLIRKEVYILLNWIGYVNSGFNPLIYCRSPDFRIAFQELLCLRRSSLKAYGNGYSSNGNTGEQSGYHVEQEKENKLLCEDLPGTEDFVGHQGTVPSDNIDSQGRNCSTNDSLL

| SMILES | outcome |
| --- | --- |
| CN1C[C@H](CNC(=O)OCc2ccccc2)C[C@@H]2c3cccc4c3c(cn4C)C[C@H]21 | inactive |
| CC[C@@H](CO)NC(=O)[C@@H]1C=C2c3cccc4[nH]cc(c34)C[C@H]2N(C)C1 | inactive |
| O=c1[nH]c2ccccc2n1C1CCN(CCCC(c2ccc(F)cc2)c2ccc(F)cc2)CC1 | inactive |
| Cc1ccc(S(=O)(=O)N[C@@H](CCCCN)C(=O)CCl)cc1 | inactive |
| O=c1[nH]c2ccccc2n1CCCN1CCC(n2c(=O)[nH]c3cc(Cl)ccc32)CC1 | inactive |
| Fc1ccc(C(OCCN2CCN(CCCc3ccccc3)CC2)c2ccc(F)cc2)cc1 | inactive |
| CC[C@@H](CO)NC(=O)[C@@H]1C=C2c3cccc4c3c(cn4C)C[C@H]2N(C)C1 | inactive |
| C=C(C)[C@H]1Cc2c(ccc3c2O[C@@H]2COc4cc(OC)c(OC)cc4[C@@H]2C3=O)O1 | inactive |
| COC[C@H]1OC(=O)c2coc3c2[C@@]1(C)C1=C(C3=O)C2CCC(=O)[C@@]2(C)C[C@H]1OC(C)=O (some centres undefined) | inactive |

system: not listed separately; assay: Quantitative high throughput screen for delayed death inhibitors of the malarial parasite plastid, 96 hour incubation (AID 488745); settings: Plasmodium falciparum growth; series mostly up to 28.7 µM; note: nearly all actives have a fitted effect of over 70% in size; note: potency is the fitted concentration of half-maximal effect
Procedure, shortened: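 Luciferase-expressing P. falciparum, infected RBCs 2% Hct/0.1% parasitemia (final); 96 h cpd exposure, 37 C, 5% CO2; RPMI 1640 + 0.5% Albumax, bicarbonate, gentamycin. Readout: luminescence loss = growth inhibition.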

| SMILES | Potency |
| --- | --- |
| CN(C)C(=O)C(CCN1CCC(O)(c2ccc(Cl)cc2)CC1)(c1ccccc1)c1ccccc1 | 7.38 µM (active) |
| CN1C[C@H](CNC(=O)OCc2ccccc2)C[C@@H]2c3cccc4c3c(cn4C)C[C@H]21 | 3.29 µM (active) |
| CCn1cc(C(=O)O)c(=O)c2ccc(C)nc21 | inactive |
| O=c1[nH]c2ccccc2n1C1CCN(CCCC(c2ccc(F)cc2)c2ccc(F)cc2)CC1 | 10.4 µM (active) |
| O=c1c(O)c(-c2ccc(O)c(O)c2)oc2cc(O)cc(O)c12 | 10.4 µM (active) |
| COc1ccc(Cc2nccc3cc(OC)c(OC)cc23)cc1OC | inactive |
| CC[N+](C)(C)c1cccc(O)c1 | 0.0059 µM (active) |
| O=c1[nH]cc(F)c(=O)[nH]1 | 9.28 µM (active) |
| O=c1[nH]c2ccccc2n1CCCN1CCC(n2c(=O)[nH]c3cc(Cl)ccc32)CC1 | 1.17 µM (active) |
| Fc1ccc(C(OCCN2CCN(CCCc3ccccc3)CC2)c2ccc(F)cc2)cc1 | inactive |
| CC[N+](CC)(CC)CC | 4.15 µM (active) |
| OCCN1CCN(CCCN2c3ccccc3Sc3ccc(C(F)(F)F)cc32)CC1 | 3.29 µM (active) |
| COC[C@H]1OC(=O)c2coc3c2[C@@]1(C)C1=C(C3=O)C2CCC(=O)[C@@]2(C)C[C@H]1OC(C)=O (some centres undefined) | 8.28 µM (active) |

system: not listed separately; assay: Quantitative high throughput screen for delayed death inhibitors of the malarial parasite plastid, 48 hour incubation (AID 488752); settings: Plasmodium falciparum growth; series mostly up to 28.7 µM; note: nearly all actives have a fitted effect of over 65% in size; note: potency is the fitted concentration of half-maximal effect
Procedure, shortened: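 Luciferase-expressing P. falciparum in RBCs, 2% Hct, 0.1% parasitemia final; RPMI 1640 + 0.5% Albumax; 48 h, 37 C, 5% CO2; luminescence readout, signal drop = growth inhibition.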

| SMILES | Potency |
| --- | --- |
| CN(C)C(=O)C(CCN1CCC(O)(c2ccc(Cl)cc2)CC1)(c1ccccc1)c1ccccc1 | 8.28 µM (active) |
| CN1C[C@H](CNC(=O)OCc2ccccc2)C[C@@H]2c3cccc4c3c(cn4C)C[C@H]21 | 7.38 µM (active) |
| CCn1cc(C(=O)O)c(=O)c2ccc(C)nc21 | inactive |
| Clc1cccc(N2CCNCC2)c1 | inactive |
| COc1ccc(Cc2nccc3cc(OC)c(OC)cc23)cc1OC | inactive |
| O=c1[nH]cc(F)c(=O)[nH]1 | 10.4 µM (active) |
| Cc1ccc(S(=O)(=O)N[C@@H](CCCCN)C(=O)CCl)cc1 | inactive |
| O=c1[nH]c2ccccc2n1CCCN1CCC(n2c(=O)[nH]c3cc(Cl)ccc32)CC1 | 10.4 µM (active) |
| C=C(C)[C@H]1Cc2c(ccc3c2O[C@@H]2COc4cc(OC)c(OC)cc4[C@@H]2C3=O)O1 | inactive |
| OCCN1CCN(CCCN2c3ccccc3Sc3ccc(C(F)(F)F)cc32)CC1 | 9.28 µM (active) |

target: Thioredoxin reductase 1, cytoplasmic (Rattus norvegicus) (UniProt O89049); assay: qHTS Assay for Substrates of Mammalian Selenoprotein Thioredoxin Reductase 1 (TrxR1) (AID 488772); settings: purified TrxR1, NADPH consumption substrate assay; series mostly up to 57.1 µM;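 note: a drop in NADPH fluorescence below the no-compound background marks a TrxR1 substrate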
Procedure, shortened: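 In this dual-purpose format, potential substrates are identified from the first fluorescence read after selenite addition, not from the 8-minute delta. Rat enzyme is preincubated with NADPH and then with compound at ~22 deg C.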

Sequence of Thioredoxin reductase 1, cytoplasmic (Rattus norvegicus) (O89049 whole entry, looked up): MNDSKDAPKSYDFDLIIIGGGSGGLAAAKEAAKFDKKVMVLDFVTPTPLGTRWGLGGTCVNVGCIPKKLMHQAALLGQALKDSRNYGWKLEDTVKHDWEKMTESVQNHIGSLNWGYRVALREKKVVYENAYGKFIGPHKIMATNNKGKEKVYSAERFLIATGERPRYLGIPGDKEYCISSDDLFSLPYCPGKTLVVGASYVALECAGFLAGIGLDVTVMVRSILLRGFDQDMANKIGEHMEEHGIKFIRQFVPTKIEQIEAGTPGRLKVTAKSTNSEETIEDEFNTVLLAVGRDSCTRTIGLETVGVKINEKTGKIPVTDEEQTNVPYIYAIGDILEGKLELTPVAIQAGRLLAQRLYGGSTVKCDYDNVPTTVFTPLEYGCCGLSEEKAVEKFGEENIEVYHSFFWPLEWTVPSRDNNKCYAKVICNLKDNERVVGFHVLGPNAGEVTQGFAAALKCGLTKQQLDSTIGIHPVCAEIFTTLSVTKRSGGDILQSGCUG

| SMILES | outcome |
| --- | --- |
| CN1C[C@H](CNC(=O)OCc2ccccc2)C[C@@H]2c3cccc4c3c(cn4C)C[C@H]21 | inactive |
| CC[C@@H](CO)NC(=O)[C@@H]1C=C2c3cccc4[nH]cc(c34)C[C@H]2N(C)C1 | inactive |
| O=c1[nH]c2ccccc2n1C1CCN(CCCC(c2ccc(F)cc2)c2ccc(F)cc2)CC1 | inactive |
| Cc1ccc(S(=O)(=O)N[C@@H](CCCCN)C(=O)CCl)cc1 | inactive |
| O=c1[nH]c2ccccc2n1CCCN1CCC(n2c(=O)[nH]c3cc(Cl)ccc32)CC1 | inactive |
| Fc1ccc(C(OCCN2CCN(CCCc3ccccc3)CC2)c2ccc(F)cc2)cc1 | inactive |
| CC[C@@H](CO)NC(=O)[C@@H]1C=C2c3cccc4c3c(cn4C)C[C@H]2N(C)C1 | inactive |
| C=C(C)[C@H]1Cc2c(ccc3c2O[C@@H]2COc4cc(OC)c(OC)cc4[C@@H]2C3=O)O1 | inactive |
| COC[C@H]1OC(=O)c2coc3c2[C@@]1(C)C1=C(C3=O)C2CCC(=O)[C@@]2(C)C[C@H]1OC(C)=O (some centres undefined) | inactive |

target: Thioredoxin reductase 1, cytoplasmic (Rattus norvegicus) (UniProt O89049); assay: qHTS Assay for Inhibitors of Mammalian Selenoprotein Thioredoxin Reductase 1 (TrxR1) (AID 488773); settings: purified TrxR1 enzyme activity; Potency: inhibition; series mostly up to 57.1 µM; note: nearly all actives have a fitted effect of over 40% in size; note: potency is the fitted concentration of half-maximal effect
Procedure, shortened: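 Inhibition is scored from the loss of NADPH fluorescence between first and last reads of an 8-min kinetic run. Selenite (400 uM) was the substrate, added after 15 min compound preincubation at room temperature.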

| SMILES | Potency |
| --- | --- |
| CN1C[C@H](CNC(=O)OCc2ccccc2)C[C@@H]2c3cccc4c3c(cn4C)C[C@H]21 | inactive |
| O=c1[nH]c2ccccc2n1C1CCN(CCCC(c2ccc(F)cc2)c2ccc(F)cc2)CC1 | inactive |
| Cc1cc2c(C(C)C)c(O)c(O)c(C=O)c2c(O)c1-c1c(C)cc2c(C(C)C)c(O)c(O)c(C=O)c2c1O | 15 µM (active) |
| O=c1[nH]c2ccccc2n1CCCN1CCC(n2c(=O)[nH]c3cc(Cl)ccc32)CC1 | inactive |
| Fc1ccc(C(OCCN2CCN(CCCc3ccccc3)CC2)c2ccc(F)cc2)cc1 | inactive |
| CC[C@@H](CO)NC(=O)[C@@H]1C=C2c3cccc4c3c(cn4C)C[C@H]2N(C)C1 | 10.6 µM (active) |
| C=C(C)[C@H]1Cc2c(ccc3c2O[C@@H]2COc4cc(OC)c(OC)cc4[C@@H]2C3=O)O1 | inactive |
| COC[C@H]1OC(=O)c2coc3c2[C@@]1(C)C1=C(C3=O)C2CCC(=O)[C@@]2(C)C[C@H]1OC(C)=O (some centres undefined) | 11.9 µM (active) |
